Values joined by “and” are separate entries in the source; they are usually repeats but may differ in a detail not shown here. Identical values can stand only once. Hit rate of the full screen: of about 420,000 compounds, about 64,000 (15%) were called active. Not shown: some 27% with an inconclusive outcome. The list is a sample of the results. A number with no mark means an inactive call. The call rests on the fitted dose curve; in most records, active means well fitted inhibition curve with a large enough effect; inconclusive means small, poorly fitted or top-dose-only effect; inactive means flat fitted curve, though single readings scatter.
Test: qHTS for Inhibitors of human tyrosyl-DNA phosphodiesterase 1 (TDP1): qHTS in cells in absence of CPT; further: nearly all actives have a fitted effect of over 55% in size
Details: DT40 Tdp1-/- hTDP1 cells, no CPT, ATP luminescence, 48 h; activity change, negative = growth inhibition: at 46.2 µM (top of the series)
Method in brief: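 Cells were dispensed at 400 per well, compounds added by pin tool, plates incubated ≥48 hr at 37 °C, then CellTiter-Glo added for 30 min at room temperature before luminescence reading. Line: DT40 Tdp1-/- complemented with hTDP1; camptothecin omitted.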
On the % scale 0 is the no-effect control and ±100 the full control effect; potency means the concentration at half of the fitted maximal effect.

| Compound | activity change, negative = growth inhibition [%] | Potency |
| --- | --- | --- |
| Cc1cccc(N2C(=O)c3ccc(C(=O)Nc4cccc(C(=O)O)c4)cc3C2=O)c1 | -29.4 | – |
| Cc1ccc(C2=Nc3c(ccc4ccccc34)C(c3ccncc3)=NN2)cc1 | – | 11.6 µM (active) |
| CCCN1C(=O)C(NS(=O)(=O)c2ccc(N)cc2)(C(F)(F)F)C(C(=O)OC)=C1C (stereo unspecified) | 0.164 | – |
| Cc1ccc(C(=O)O)cc1NC(=O)c1ccc(Cn2nc(C)c(Cl)c2C)o1 | 1.5 | – |
| Cc1ccc(C(=O)Nc2nc(N)n(-c3ccccc3)n2)cc1 | -12.3 | – |
| Cc1ccc(NC(=O)CN2CCc3ccccc3C2)cc1C | 0.0925 | – |
| Cc1ccc(Oc2cnn(-c3ccccc3)c(=O)c2Br)cc1 | -25.1 | – |
| COc1ccc(-n2c(C)nc3c(cnn3-c3ccccc3)c2=O)cc1 | – | 16.4 µM (active) |
| c1ccc(CCN2CN=C(Nc3nc4ccccc4o3)NC2)cc1 | -27.1 | – |
| Fc1ccc(Br)cc1/C=N/n1cnnc1 | -11.2 | – |
| C=CCO/N=C(\C)c1c(O)c(C)c(-c2ccccc2)n(-c2ccccc2)c1=O | 4.5 | – |
| Cc1nc(CN(C)C(=O)CC2C(=O)NCCN2Cc2ccc(F)cc2)cs1 (stereo unspecified) | -2.58 | – |
| CCOc1ccccc1/C=N/NC(=O)CNC(=O)COc1ccccc1 | -22.7 | – |
| O=C1CCC(=O)N(c2ccccc2)N1 | -6.87 | – |
| Cc1nc(N)sc1-c1ccccc1 | -23.1 | – |
| Cc1cccc(NC(=O)NC2(C)CCS(=O)(=O)C2)c1 (stereo unspecified) | 22.1 | – |
| CCCCn1nnnc1C1(C)CCC(=O)N1Cc1ccc(OC)c(OC)c1 (stereo unspecified) | -5.49 | – |
| CCNC(=O)N1CCCC(C(=O)c2ccc(-c3ccccc3)cc2)C1 (stereo unspecified) | – | 9.2 µM (active) |
| Nc1c(N(CCCO)C(=O)C2CCCC2)c(=O)[nH]c(=O)n1Cc1ccccc1 | 13.1 | – |
| CCn1nc(C)c(CNC(=O)C2CCC(=O)N(Cc3cccc(F)c3)C2)c1C (stereo unspecified) | -2.49 | – |
| CCN(C(=O)C1CCCN(c2nc(-c3ccc(OC)cc3)no2)C1)c1ccc(OC)cc1 (stereo unspecified) | – | 20.6 µM (active) |
| C[C@H]1Cn2cnc(C(=O)N[C@H](C)c3ccccc3)c2C(=O)N1 | -13.3 | – |
| CCOC(=O)Nc1sc(C(=O)N(C)C)c(C)c1C(=O)OCC | -18.5 | – |

| Compound | activity change, negative = growth inhibition [%] | Potency |
| --- | --- | --- |
| CCOc1ccc(NC(=O)N2CCN(CC)CC2)cc1 | 10.4 | – |
| O=C(Cc1ccc(Br)cc1)NCCc1ccccc1 | -19.9 | – |
| CCOC(=O)C1C(C)C(C(C)(C)C)N(S(=O)(=O)c2ccc(C)cc2)C1c1ccccc1 (stereo unspecified) | – | 16.4 µM (active) |
| CN1CCN(S(=O)(=O)c2ccc3[nH]cc(C(=O)O)c(=O)c3c2)CC1 | -1.96 | – |
| Cc1ccccc1NC(=O)NCC1CCN(Cc2cccc(Cl)c2)CC1 | 0.533 | – |
| Cc1ccccc1NC(=O)COc1cccc2c1CCNC2=O | -29.1 | – |
| COc1ccccc1C(=O)COC(=O)CSCC(=O)Nc1cc(C)on1 | 1.01 | – |
| Cc1ccc2nc(SC(C)C(=O)NCc3ccco3)[nH]c2c1 (stereo unspecified) | -9.56 | – |
| Cc1cccc(NC(=O)c2ccc(OCC(=O)NCc3ccccc3)cc2)c1C | -22.1 | – |
| O=c1c(-c2ccc(F)cc2)nc2cnc(N3CCOCC3)nc2n1-c1ccccc1 | 0.857 | – |
| CCOC(=O)C1CCC(CN(Cc2ccc(OC)cc2)S(=O)(=O)c2ccc(F)c(C(=O)Nc3cc(C)ccc3C)c2)CC1 (stereo unspecified) | -11.9 | – |
| COc1ccc(/C=C/C(=O)c2cc(Br)ccc(=O)c2O)cc1 | – | 20.6 µM (active) |
| N/C(=N\OC(=O)c1ccc([N+](=O)[O-])cc1)c1ccccn1 | 6.67 | – |
| Cc1oc(C)c(C(=O)NCCCC(=O)O)c1C(=O)NCCCC(=O)O | -25.2 | – |
| Cc1oc(-c2ccccc2F)nc1CN1CCC(C(=O)NCCc2ccc(Cl)cc2)CC1 | – | 16.4 µM (active) |
| CCCn1nc(C(=O)NNC(=O)CCOc2ccccc2OCC)c2ccccc2c1=O | -17.3 | – |
| Cc1cc(C)cc(NC(=O)CSc2nc3nccnc3c(=O)n2CCc2c[nH]c3ccccc23)c1 | – | 7.31 µM (active) |
| S=C(NCc1ccco1)Nc1ccc2c(c1)OCCO2 | -15.8 | – |
| O=S(=O)(NCCc1ccc(Cl)cc1)c1cccs1 | -21.2 | – |
| Cc1nc(N)[nH]c(=O)c1Oc1cccc(C(F)(F)F)c1 | -2.45 | – |
| O=C(CCNC(=O)c1ccc(Br)cc1)NCC(c1ccco1)N1CCCCC1 (stereo unspecified) | -18.3 | – |
| Cc1ccc(NC(=O)Nc2cc(-c3ccccc3)nn2C)cc1Cl | – | 20.6 µM (active) |
| CONC(=O)c1cc(OCC(F)(F)F)ccc1OCC(F)(F)F | 2.93 | – |

| Compound | activity change, negative = growth inhibition [%] | Potency |
| --- | --- | --- |
| C=CCN1CN(S(=O)(=O)c2ccc(OC)cc2)c2nc3ccccc3nc21 | 11.2 | – |
| Clc1ccc(C(Cn2ccnc2)OCc2ccsc2Cl)c(Cl)c1 (stereo unspecified) | – | 16.8 µM (active) |
| CCCC1C(c2ccccc2)C(C#N)(C#N)C2(C#N)CC1(N)NC2=O (stereo unspecified) | 2.33 | – |
| O=C(O)c1ccc(COc2c(F)c(F)cc(F)c2F)o1 | 18.8 | – |
| COc1cc([N+](=O)[O-])ccc1NC(=S)N1CCN(c2ccccn2)CC1 | -15.4 | – |
| Cc1cc(O)ccc1-c1cnc2ccccc2n1 | -24.8 | – |
| O=C(CS(=O)(=O)c1ccccc1)Nc1ccc(S(=O)(=O)Nc2ccccn2)cc1 | -3.21 | – |
| O=C(COC(=O)c1ccccc1F)Nc1cc(S(=O)(=O)N2CCOCC2)ccc1N1CCCC1 | 1.56 | – |
| Cc1ccc(S(=O)(=O)Nc2ccc3ncccc3c2)cc1 | – | 9.2 µM (active) |
| CC(C)CCNC(=O)C1CCC(CNc2c(N3CCC(C)CC3)c(=O)c2=O)CC1 (stereo unspecified) | 4.09 | – |
| COc1ccc(C2(C#N)CCC(C(=O)O)CC2)cc1OC1CCCC1 (stereo unspecified) | -28.1 | – |
| COc1cccc(N2CC(NS(=O)(=O)c3cccs3)CC2=O)c1 (stereo unspecified) | -5.55 | – |
| CCn1c(SC(C)C(=O)Nc2ccc(N3CCOCC3)cc2)nnc1-c1ccco1 (stereo unspecified) | -4.59 | – |
| Brc1ccc(-c2n(-c3ccccn3)c3ccccc3[n+]2-c2ccccn2)cc1 | – | 13 µM (active) |
| Cc1ccc(CNC(=O)COC(=O)C2CCC2)cc1 | 2.95 | – |
| COc1ccc2oc(N)nc2c1 | -16.7 | – |
| CCn1c(Cc2cccs2)nnc1SCC(=O)c1ccc(C)cc1 | – | 14.1 µM (active) |
| CCCCNS(=O)(=O)c1ccc(S(=O)(=O)n2cnc3ccccc32)cc1 | 2.54 | – |
| C[C@H](C(=O)CC(=O)OC(C)(C)C)[C@H](O)c1ccc(C(F)(F)F)cc1 | -27.5 | – |
| CCn1c(SCC(=O)Nc2nccs2)nnc1-c1ccco1 | -2.78 | – |
| COc1ccc(N(CC(=O)N2CCCCCC2)S(=O)(=O)c2ccccc2)cc1 | -21.7 | – |
| COC(=O)c1cnn2c(C(F)(F)F)cc(-c3ccco3)nc12 | -7.72 | – |
| Oc1c(Cl)cc(Cl)c(Cl)c1Cc1c(O)c(Cl)cc(Cl)c1Cl | – | 4.22 µM (active) and 23.1 µM (active) and 2.59 µM (active) |

| Compound | activity change, negative = growth inhibition [%] | Potency |
| --- | --- | --- |
| Cc1cc(S(=O)(=O)NC2CCCC2)ccc1-n1cnnn1 | -3.77 | – |
| Clc1nc(NC2CCCC2)nc(N2CCOCC2)n1 | -27.4 | – |
| CCOc1ccc(C(=O)NCC(=O)N2CCCCCCC2)cc1OCC | 0.068 | – |
| Cn1cnc([N+](=O)[O-])c1Nc1ccccc1O | -17.2 | – |
| COc1ccccc1OCCCn1c(-c2ccc(Cl)cc2)nc2ccccc2c1=O | 6.13 | – |
| C=CCC[C@@H](Cc1ccc(F)cc1)C(=O)OC[C@@H](C)NC(=O)[C@H](CC=C)CC(=O)N(CCO)Cc1ccccc1 | – | 8.2 µM (active) |
| COc1ccc(-c2nc(N)sc2C2(O)C(=O)Nc3c(Br)cc(F)cc32)cc1OC (stereo unspecified) | -1.91 | – |
| CC(Sc1nnc(COc2ccccc2)n1-c1ccccc1)C(=O)O (stereo unspecified) | -4.89 | – |
| ClC1(Cl)CC1CSc1ncn[nH]1 (stereo unspecified) | 12.6 | – |
| CCn1c(SCc2ccc(C)cc2)nnc1-c1nn(-c2ccccc2)ccc1=O | -27.9 | – |
| O=C(NC(=S)Nc1ccc(S(=O)(=O)N2CCOCC2)cc1)c1ccccc1[N+](=O)[O-] | -27.2 | – |
| CCOc1ccc(CN2CCC(n3nccc3NC(=O)C3CC3)CC2)cc1CO | 1.56 | – |
| COc1ccc2oc(=N)c(C(=O)Nc3ccc(Br)cc3)cc2c1 | -11.4 | – |
| CC(C)Cc1nnc(NC(=O)CCC(=O)Nc2ccc3cn[nH]c3c2)s1 | 1.32 | – |
| Cc1oc(-c2ccccc2F)nc1CS(=O)(=O)CC(=O)NCCCN(C)C1CCCCC1 | -9.36 | – |
| Cc1ccc(F)cc1NC(=O)c1ccc2c(c1)OCO2 | -16.7 | – |
| C=CCN(N=Nc1cccc([N+](=O)[O-])c1)c1cccc([N+](=O)[O-])c1 | – | inactive |
| CCC1(C(=O)c2ccccc2)C(c2cccc([N+](=O)[O-])c2)C1(C(=O)OC)C(=O)OC (stereo unspecified) | – | 13 µM (active) |
| COc1cccc(C(=O)NNS(=O)(=O)c2ccc(F)cc2)c1 | -10.6 | – |
| CN1C(=O)CC(N2CCN(c3ccccn3)CC2)C1=O (stereo unspecified) | -6.92 | – |
| CCCCCC(=O)Nc1ccc(C(=O)N/N=C/c2ccc([N+](=O)[O-])cc2)cc1 | -26.6 | – |
| O=C(CCN1C(=O)c2ccccc2C1=O)NNC(=O)c1ccc(Cl)cc1Cl | 11.4 | – |
| Cc1ccccc1OCC(=O)Nc1ccc(N2CCN(C(=O)C(C)C)CC2)c(Cl)c1 | – | 6.51 µM (active) |

| Compound | activity change, negative = growth inhibition [%] | Potency |
| --- | --- | --- |
| Cc1cccc(Cc2c(C)nc3nc(SCc4ccccc4Cl)nn3c2C)c1 | – | 20.6 µM (active) |
| CN1CCN(C(=O)c2cnn(-c3ccccc3)c2NC(=O)c2ccc([N+](=O)[O-])cc2)CC1 | 4.52 | – |
| CN1C(=O)/C(=N/OC(=O)c2ccccc2Br)c2ccccc21 | -28.5 | – |
| Cc1ccsc1C(=O)NCCc1ccco1 | -9.2 | – |
| O=C(NCc1ccco1)/C(=C/c1ccco1)NC(=O)c1ccccc1 | -12.2 | – |
| O=C(Cn1cc2c(n1)CCCCC2)NCCN1CCOCC1 | 4.76 | – |
| CC(CCc1ccccc1)NC(=O)COC(=O)c1ccc(F)cc1 (stereo unspecified) | -0.972 | – |
| O=C(O)C(c1ccccc1)C1(O)CCCCC1 (stereo unspecified) | -7.94 | – |
| C[C@H]1CN([C@@H](C)CO)C(=O)CCCn2cc(nn2)CO[C@@H]1CN(C)S(=O)(=O)c1cccs1 | -1.39 | – |
| Cn1c(N)c(C(=O)COC(=O)COc2ccc(Cl)cc2)c(=O)n(C)c1=O | -19 | – |
| O=C(Nc1ccncc1)c1cc(-c2ccccn2)nc2ccc(Br)cc12 | 3.21 | – |
| C/C=C\C=C\C(=O)N1CC2(CC(c3cccc(NC(=O)/C(C)=C\C)c3)=NO2)C[C@H]1C(N)=O (stereo partly specified) | 1.29 | – |
| Cc1ccc(C)c(NC(=O)C2Cc3ccccc3CN2C(=O)OCc2ccccc2)c1 (stereo unspecified) | – | 20.6 µM (active) |
| COc1ccccc1C(=O)NNC(=O)CCN1C(=O)/C(=C\c2ccccc2)SC1=S | -25.6 | – |
| O=C(CCn1nnnc1CN1CCOCC1)N1CCC(c2ccccc2Cl)C1 (stereo unspecified) | -9.44 | – |
| CS(=O)(=O)N1CCC2(CC1)CN(Cc1cc(C(F)(F)F)cc(C(F)(F)F)c1)C2 | 0.577 | – |
| COc1cc(C)c(CN2CCc3nnc(C(C)NC(=O)c4cccnc4)n3CC2)cc1C (stereo unspecified) | -1.75 | – |
| O=C(NC(=S)Nc1cccc(-c2ccc(CO)o2)c1)c1cccs1 | – | 25.9 µM (active) |
| O=C(CCNS(=O)(=O)c1ccc(Br)cc1)NCC1CCCO1 (stereo unspecified) | -5.69 | – |

— PubChem BioAssay AID686978 (National Center for Advancing Translational Sciences (NCATS), 2013)
